# The whole screen tested about 360,000 compounds, of which about 1,600 (0.44%) were called active. This is one part of a sample in which actives are shown more often than they occur. Values without a mark were called inactive.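 The calls were made as follows: active = inhibition above the screen-wide average plus 3 SD (cut at about 13% in these data); inactive = the rest.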
# Target: Galanin receptor type 3 (Homo sapiens) (UniProt O60755)
# Test: GalR3 antagonists in HEK293 cells, primary screen, cell-based, fluorescence readout (AID 651719);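 also: forskolin and galanin both at EC90 stimulate the cells; cAMP rise reported by CNG channel membrane potential dye signal; 0% = forskolin plus galanin with DMSO and 100% = forskolin alone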
# Settings: HEK293 GalR3-CNG cAMP membrane potential fluorescence; at 3 µM; hits give high values; galR3 body fused to GalR1 C-terminus
# Sequence of Galanin receptor type 3 (Homo sapiens) (O60755 1-299 limits assumed): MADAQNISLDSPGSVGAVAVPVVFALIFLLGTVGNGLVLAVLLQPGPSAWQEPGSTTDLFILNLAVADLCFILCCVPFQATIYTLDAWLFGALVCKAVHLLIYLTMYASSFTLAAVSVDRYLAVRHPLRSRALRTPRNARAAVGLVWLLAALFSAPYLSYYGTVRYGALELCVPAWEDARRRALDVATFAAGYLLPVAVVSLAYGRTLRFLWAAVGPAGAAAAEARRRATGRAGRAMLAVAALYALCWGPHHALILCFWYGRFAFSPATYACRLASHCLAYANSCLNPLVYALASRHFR
row,Compound,inhibition
1,CCCCCCCCN1C(=O)[C@@H](CC(=O)NCc2ccc(C)o2)C[C@@]2(C(=O)OC)C1=C[C@H](C(C)(C)C)O[C@@H]2C,-4.99%
2,CC(=O)c1cccc(OCc2cc(C(=O)NC(C)Cc3cccnc3)no2)c1 (stereo unspecified),0.17%
3,CCOC(=O)C1CSCCS(=O)(=O)N1Cc1ccc(Cl)cc1 (stereo unspecified),-4.45%
4,COc1ccc(C2CC(=O)Nc3sc(=N)c4c(N)c(C#N)c(N)nc4c32)cc1OC (stereo unspecified),64.7% (active)
5,COc1ccccc1Cc1c(-c2ccc(F)cc2)nc2ccc(C)cn12,-8.12%
6,O=C(NCc1ccccc1)[C@H]1CCCN1C(=O)[C@H]1CCCN1C(=O)N1CCOCC1,-7.58%
7,O=C(CC(O)(C(F)(F)F)C(F)(F)F)Nc1ccc(Cl)c(Cl)c1,58.6% (active)
8,CC(CCc1ccccc1)NCC(O)c1cccc([N+](=O)[O-])c1 (stereo unspecified),26.9% (active)
9,CN(CC(=O)Nc1ccc(Cl)c(C(F)(F)F)c1)C(=O)CCC(=O)c1ccccc1,-4.03%
10,COc1ccc(C2OCC3(CO2)SC(=O)NC3=O)cc1OC (stereo unspecified),-2.1%
11,COc1cccc(NC(=O)N(C)C[C@@H]2OCc3cn(nn3)CCCC(=O)N([C@@H](C)CO)C[C@H]2C)c1,-0.11%
12,COc1ccc(S(=O)(=O)Nc2ccc3c(c2)C(=O)N([C@H](C)CO)C[C@H](C)[C@@H](CN(C)C)OCCCC[C@H](C)O3)cc1,-6.44%
13,CC(C)CNc1cccc2c1S(=O)(=O)N[C@H](C)CO2,-4.46%
14,C[C@H]1CN([C@@H](C)CO)C(=O)CCCn2nncc2CO[C@@H]1CN(C)C(=O)Nc1ccc(N2CCN(C)CC2)cc1,-5.34%
15,COc1ccc(CCNc2nc(C)cc(C)n2)cc1OC,-8.92%
16,COc1cccc(CNC(=O)[C@H]2CCCN2C(=O)[C@H]2CCCN2C(=O)c2cc(F)cc(F)c2)c1,-4.4%
17,C=CCN=C1NC(c2ccccc2)C(C(=O)OC)=C(C)N1Cc1ccc(C(F)(F)F)cc1 (stereo unspecified),-6.78%
18,COc1ccc(C2=CN(Cc3ccccc3)C(c3ccc(OC)cc3)CC2=O)cc1 (stereo unspecified),-4.04%
19,COc1ccc(-c2csc(-c3cccs3)n2)cc1OC,14.8% (active)
20,COc1ccc(NS(=O)(=O)c2cc(NC(=O)c3ccc(S(=O)(=O)N(C)C)cc3)ccc2N2CCOCC2)cc1,-5.13%
21,COC(=O)C(C(=O)OC)c1ccccc1NS(=O)(=O)c1cccc2ccccc12,-6.36%
22,O=C(NNC(=O)c1ccc(-n2cncn2)c([N+](=O)[O-])c1)c1ccccc1,-6.89%

row,Compound,inhibition
1,COc1ccc(C2C(C#N)=C(N)Oc3n[nH]c(C)c32)cc1CN1CCN(c2ccc(F)cc2)CC1 (stereo unspecified),-5.67%
2,C=CCN1C(=O)N(Cc2ccccc2)c2ccccc2S1(=O)=O,-6.64%
3,COc1ccc(NS(=O)(=O)c2ccc(C(=O)Nc3c(C)n(C)n(-c4ccccc4)c3=O)cc2)cc1,-0.08%
4,CCc1ccc(-c2nc(SCC(=O)NC3CCCC3)n[nH]2)cc1,24.9% (active)
5,COC(=O)C1=C(C)N(Cc2ccccc2C(F)(F)F)C(=NCc2ccc(C(F)(F)F)cc2)NC1c1ccc(F)cc1 (stereo unspecified),-4.63%
6,O=C(Cc1ncc(C(F)(F)F)cc1Cl)Nc1cccc(Br)c1,2.24%
7,CCc1c(C)nc(SCC(=O)NC2CCCC2)[nH]c1=O,-6.61%
8,O=C(CC1C(=O)NCCN1CC(c1ccccc1)c1ccccc1)NCC1CCOCC1 (stereo unspecified),-1.82%
9,Cc1ccc(C)c(NC(=O)COC(=O)c2nn(C)c(=O)c3ccccc23)c1,-2.16%
10,CCCC(=O)N1CCC1(C)C(=O)Nc1ccc(-n2cncn2)cc1 (stereo unspecified),-6.01%
11,CCCN1Cc2cccc(C(=O)Nc3ccc(S(=O)(=O)N4CCCCCC4)cc3)c2C1=O,-8.35%
12,N#Cc1cccc(C(=O)NCC2CCN(C(=O)C(=O)c3cc4ccccc4o3)CC2)c1,-3.55%
13,O=C(N[C@H](C(=O)N1CCC[C@H]1C(=O)NCCc1ccccc1Cl)c1ccccc1)c1ccccc1,-7.99%
14,CCOC(=O)Cn1c2c(n(-c3ccc(F)cc3)c1=O)C=C(c1ccccc1)[C@@H](C)C(C(=O)N(C)C1CCCCC1)=C2,-7.9%
15,Cc1c(C=O)c2ccccc2n1CCOc1ccccc1,2.42%
16,CC(C)(C)NCc1cc(Br)ccc1OC1CCCC1,-9.54%
17,CN(CCc1cn[nH]c1)C(=O)CC1C(=O)NCCN1Cc1cccc(Oc2ccccc2)c1 (stereo unspecified),-7.77%
18,CCOC(=O)c1c(NC(=O)CSc2nccc(=O)[nH]2)sc(C)c1C,14.3% (active)
19,COC(=O)[C@]12C[C@H](CC(=O)NCc3ccc(C)o3)C(=O)N(CCC3=CCCCC3)C1=C[C@H](C(C)(C)C)O[C@@H]2C,-7.34%
20,C[C@H](O)[C@@H]1CN2CCc3ccc(-c4ccc5c(c4)OCO5)cc3[C@@H]2C[C@@H]1N(C)C(=O)C1CCCCC1,-7.4%
21,COc1ccc(C2Nc3ccccc3C(=O)N2Cc2ccccc2)cc1Cn1nnc2ccccc21 (stereo unspecified),-2.99%
22,COC(=O)C1=C(C)NC(=S)NC1c1ccc(OC)cc1 (stereo unspecified),-6.49%

row,Compound,inhibition
1,COC(=O)Cc1ccc(OCC(=O)Nc2ccc(OC(F)(F)F)cc2)cc1,0.64%
2,O=c1[nH]c(-c2ccccc2)cn1C1CCN(Cc2ccc(-c3nc4ccc(F)cc4nc3-c3ccccc3)cc2)CC1,-7.59%
3,Clc1cccc2c1C1CC2CCN1Cc1ccccc1 (stereo unspecified),-7.78%
4,COc1ccc(C(=O)NC2CCCc3c2cnn3-c2cccc(C)c2C)c(OC)n1 (stereo unspecified),4.34%
5,Cn1c(N)c(C(=O)COC(=O)c2cnc(Cl)c(Cl)c2)c(=O)n(C)c1=O,18.3% (active)
6,C#CCN([C@@H](C)C(=O)OCC)S(=O)(=O)c1ccc(Br)cc1F,-6.91%
7,Cn1nccc1C(=O)NC1CCCc2c1cnn2-c1ccccc1F (stereo unspecified),103% (active)
8,CSc1nc(N)c(C#N)c(-c2ccccc2Cl)c1C#N,13.6% (active)
9,COc1cccc(OCc2cc(C(=O)N3CCN(C(=O)c4ccco4)CC3)no2)c1,-10.3%
10,Cc1ccc(S(=O)(=O)N2CCN(C(=O)COC(=O)c3c(C)cc(C)cc3C)CC2)c(C)c1,14.7% (active)
11,COc1ccc(C(=O)NC2CC(C)(C)Cc3c2cnn3-c2ccccc2C)o1 (stereo unspecified),-3.9%
12,O=C(COC(=O)[C@H](Cc1ccccc1)NC(=O)c1cccs1)Nc1cc(F)ccc1F,-2.8%
13,O=C(NCC(=O)N(c1ccccc1)C(C(=O)NCC1CCCO1)c1ccccc1)c1cccs1 (stereo unspecified),0.38%
14,CC(C)OC(=O)CC(=O)CC(O)c1cccc([N+](=O)[O-])c1 (stereo unspecified),-6.46%
15,COC(=O)N1Cc2ccnnc2CC1c1ccccc1Br (stereo unspecified),1.18%
16,COC(=O)c1c(-c2ccc(OC)cc2)c2c(c3c4cc(OC)ccc4n(S(=O)(=O)c4ccc(F)cc4)c13)C(=O)N(C)C2,-4.47%
17,O=C(N[C@H](Cc1ccccc1)C(=O)N1CCCN(Cc2cccs2)CC1)[C@H]1O[C@@H](n2ccc(=O)[nH]c2=O)[C@H](O)[C@@H]1O,-5.35%
18,COCCCNC(=O)C[C@H]1C[C@@]2(C(=O)OC)C(=C[C@H](C(C)(C)C)O[C@@H]2C)N(Cc2ccc3c(c2)OCO3)C1=O,-0.33%
19,CC(=O)OC(C)C[N+](C)(C)C (stereo unspecified),32.6% (active)
20,COC(=O)c1ccc(COC(=O)c2cnc(Cl)c(Cl)c2)cc1,-9.03%
21,O=C1[C@@H](c2ccccc2)[C@@H](c2ccccc2)N1c1ccccc1,-1.03%
22,O=C(CC(c1ccccc1)c1ccccc1)NCC(O)c1ccc([N+](=O)[O-])cc1 (stereo unspecified),-3.68%

row,Compound,inhibition
1,Nc1ncnc2c1ncn2[C@@H]1O[C@H](C(=O)N[C@@H](CCc2ccccc2)C(=O)N2CCCN(Cc3cccs3)CC2)[C@@H](O)[C@H]1O,-6.23%
2,O=C(C1CCCN(S(=O)(=O)c2ccccc2)C1)N1CCN(c2ccc(F)cc2)CC1 (stereo unspecified),-0.67%
3,CN[C@H]1C[C@H]2c3[nH]c4c(-c5ccccc5)cccc4c3CCN2C(=O)[C@H]1[C@H](C)O,-8.33%
4,CC(=O)C1=C(C)N(Cc2ccc(Cl)cc2)C(=S)NC1c1ccc(F)cc1 (stereo unspecified),-2.41%
5,O=C(NCc1ccccc1)[C@@H]1CCCN1C(=O)[C@H]1CCCN1C(=O)c1cccc(Cl)c1,-6.19%
6,COc1cc2c(cc1OC)C(c1cccc([N+](=O)[O-])c1)=NCC2,13.9% (active)
7,COCCNc1nc(N)c([N+](=O)[O-])c(N2CCCCCC2)n1,-10.6%
8,Cc1cc(OC(=O)NCCc2ccc(F)cc2)ccc1F,-6.58%
9,C=CCN=C1NC(c2cccc(C(F)(F)F)c2)C(C(=O)OC)=C(C)N1C (stereo unspecified),-7.24%
10,COc1ccc(OC)c(NC(=O)CSc2nc(N)c(-c3ccccc3)c(=O)[nH]2)c1,29.8% (active)
11,CCN(CC(=O)NCc1ccc(Cl)cc1)C(=O)CSc1ccccc1,46.6% (active)
12,CC(=O)OCCC(C)C,-6.17%
13,COc1ccc(NS(=O)(=O)c2ccc(NC(=O)c3ccc(N(C)S(C)(=O)=O)cc3)cc2)cc1,82.7% (active)
14,COc1cc(C(=O)Nn2c(CC(C)C)nc3ccccc3c2=O)cc(OC)c1OC,-0.49%
15,COc1ccc(-c2ccccc2C2Cc3nnccc3CN2C(=O)Nc2ccccc2)cc1 (stereo unspecified),-8.69%
16,COc1ccc(OC)c2c(N)c(C#N)c(C(F)(F)C(F)(F)F)nc12,1.89%
17,COCCN1Cc2cccc(C(=O)Nc3ccccc3OC)c2C1=O,41.5% (active)
18,COC(=O)c1cc2c(c3c4ccccc4n(S(=O)(=O)c4cccc(C)c4)c13)C(=O)N(Cc1ccccc1)C2,-7.5%
19,Cc1cc(C(=O)OCC(=O)N2c3ccccc3NC(=O)C2(C)C)c(C)n1-c1ccccc1,-4.87%
20,Cc1cc(NCCc2c[nH]c3ccccc23)ccc1Oc1cccnc1,-8.42%
